Bioassay records deposited in PubChem BioAssay by National Center for Advancing Translational Sciences (NCATS).
SMN2 splice up – SMN2 splice variant enhancement; HEK293 SMN2-luciferase splicing reporter, luminescence, 30-36 h; Potency, µM (highest dose often 46.1 µM), without a hit: at the top dose activity change, positive = activation, hits mostly activators; actives 2.8% (n = 210,000); AID 1458; further: % of control where 0% means no effect; nearly all actives have a fitted effect of over 55% in size
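HEK293 cells carry an SMN2 […]–luciferase reporter in which exon 7 inclusion puts luciferase in frame. Cells were plated 10-12 h before compound addition, then incubated 30-36 h at 37C. ONE-Glo luminescence was read; sodium butyrate at 4.5 mM final served as control.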
Rab9 prom act – Rab9 promoter activation; Huh7 Rab9 promoter-luciferase reporter, luminescence, 24 h; Potency, µM (series often up to 9.22 µM), inactives show top-dose activation, negative = inhibition, actives largely listed as activators; actives 2.8% (n = 320,000); AID 485297; further: % of control where 0% means no effect; nearly all actives have a fitted effect of over 60% in size
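Huh7 cells stably carrying Rab9 promoter–luciferase reporter, plated 1500 cells/well, compound added after 2 h and incubated 24 h at 37 °C; luciferase luminescence then read after 10 min with detection reagent.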
FLuc counter – firefly luciferase modulation, counter-screen for miR-21 project. purified FLuc, Km substrates, luminescence inhibition. P08659. Potency, µM (titrated, usually from 57.5 µM), for the others: at the top dose activity change, negative = inhibition, actives largely listed as inhibitors. actives 6.9% (n = 360,000);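 further: plate controls were vehicle for no effect and reference inhibitor for full effect; nearly all actives have a fitted effect of over 55% in size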
Target sequence (P08659 whole entry, looked up): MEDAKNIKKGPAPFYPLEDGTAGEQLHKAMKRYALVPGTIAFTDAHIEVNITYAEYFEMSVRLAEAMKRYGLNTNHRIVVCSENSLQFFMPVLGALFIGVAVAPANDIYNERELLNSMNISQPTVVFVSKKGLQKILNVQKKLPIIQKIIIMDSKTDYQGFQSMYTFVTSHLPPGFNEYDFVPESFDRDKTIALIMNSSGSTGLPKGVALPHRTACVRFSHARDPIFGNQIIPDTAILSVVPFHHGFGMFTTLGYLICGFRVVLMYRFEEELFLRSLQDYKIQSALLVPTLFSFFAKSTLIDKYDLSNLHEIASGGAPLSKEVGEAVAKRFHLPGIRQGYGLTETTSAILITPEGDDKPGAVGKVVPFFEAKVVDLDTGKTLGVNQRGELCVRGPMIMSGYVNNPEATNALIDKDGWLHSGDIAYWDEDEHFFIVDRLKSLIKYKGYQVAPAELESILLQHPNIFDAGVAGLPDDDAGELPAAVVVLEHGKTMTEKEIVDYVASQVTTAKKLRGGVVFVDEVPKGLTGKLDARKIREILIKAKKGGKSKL
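Purified P. pyralis luciferase, 10 nM final, with Km-level 10 uM D-luciferin and 10 uM ATP in 50 mM Tris acetate pH 7.5, 10 mM Mg acetate, 0.01% Tween-20, 0.05% BSA; 6-point qHTS titration about 60 µM downward; luminescence read.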
NPC1 prom act – NPC1 promoter activation; Huh7 NPC1 promoter luciferase reporter, 24 h; Potency, µM (series often up to 9.22 µM), inactives show at the top dose activation, usual class: activators; actives 2.4% (n = 320,000); further: % of control where 0% means no effect; nearly all actives have a fitted effect of over 60% in size
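Quantitative HTS used a cell-based reporter: Huh7 cells stably bearing the NPC1 promoter upstream of luciferase were treated with compounds for 24 h, and promoter activation was read as luminescence.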
Luc counter – Kinase-Glo luciferase inhibition (counter-screen); Q27757; Kinase-Glo luciferase, ATP luminescence, 8 min; Potency, µM (series often up to 38.3 µM), for the others: at the highest dose activity change, negative = inhibition, most hits filed as inhibitors; actives 0.28% (n = 200,000); AID 1379; further: on the % scale 0 is the no-effect control and ±100 the full control effect; nearly all actives have a fitted effect of over 60% in size
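Inhibition of Kinase-Glo luciferase light generation was assessed at 10 uM ATP in pH 7.2 imidazole buffer, with luminescence measured after eight minutes at ambient temperature.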
ELG1 genotox – genotoxicity induction in ELG1-luciferase HEK293T cells | HEK293T ELG1-luciferase reporter, luminescence, 16 h | AID 504466 | Potency, µM (doses to about 46 µM), for inactives: at the highest dose activity change, positive = activation, usual class: activators | actives 1.3% (n = 330,000); further: % of control where 0% means no effect; nearly all actives have a fitted effect of over 60% in size
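Reporter readout depends on ELG1 protein level, which increases with genetic stress. After 16 hr compound exposure at 37 °C, luciferase activity was quantified using ONE-Glo.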
The depositor's hits bear a star; ? = inconclusive; . = not tested or not shown; [ ] = another dose, or the depositor's remark. This is a sample that favours compounds with a hit; in the whole collection about 7.3% have one here. The call rests on the fitted dose curve; in most records, active means well fitted curve in the direction sought with a large enough effect; inconclusive means small, poorly fitted or top-dose-only effect, or another doubt; inactive means no such curve, though single readings can be large; an effect the other way counts as inactive or inconclusive. Potency means the concentration at half of the fitted maximal effect.

SMILES | SMN2 splice up | Rab9 prom act | FLuc counter | NPC1 prom act | Luc counter | ELG1 genotox
O=C1c2nc3cc(-c4ccco4)[nH]n3c(=O)c2CN1Cc1ccccc1 | . | -1% | ? | 0% | . | 2%
CN1CCC(Oc2ccc(Sc3ccccc3)cc2)CC1 | 6% | 21% | 12µM* | 18% | -3% | ?
Nc1c(C(=O)Nc2ccc3c(c2)OCCO3)nnn1Cc1cccc(Br)c1 | . | 4µM* | ? | ? | . | 8%
CCCCN(CC)C(=O)CCNS(=O)(=O)c1ccc2c(c1)c(=O)n(C)c(=O)n2C | -25% | . | 0% | . | . | .
CCCCC(=O)N1CCN(c2nc3ccc(OCC)cc3s2)CC1 | . | 4% | 13µM* | 0% | . | -7%
COc1ccc(OCC(=O)Nc2cccc(-c3nc4ccccc4o3)c2)cc1 | 66% | ? | ? | 4.5µM* | -8% | ?
CC(C)c1ccc(C(=O)Nc2nnc(S(=O)(=O)N3CCOCC3)s2)cc1 | . | 0% | 17µM* | -5% | . | -2%
O=C(Nc1ccc(CN2CCOCC2)cc1)c1ccc(-c2cccc(Cl)c2)o1 | -79% | . | 17µM* | -4% | -7% | -16%
Cc1nn(-c2ccccc2)c(C)c1/C=N/NC(=O)c1cccs1 | 18µM* | ? | 8.5µM* | ? | 1% | ?
CCc1ccccc1NC(=O)c1nnn(Cc2ccc(Cl)cc2)c1N | -16% | . | 4% | . | . | .
CCC(Cc1ccccc1)NC(=O)CN1C(=O)COc2ccc(S(=O)(=O)N3CCCCCC3)cc21 (stereo unspecified) | 2% | . | -4% | . | . | .
Cc1ccccc1NC(=O)Cn1c(=O)n(CCC(=O)N2CCc3ccccc3C2)c(=O)c2ccccc21 | -1% | . | -8% | . | . | .
COC(=O)Cc1ccc(NC(=S)N2CCCCC2C)cc1 (stereo unspecified) | 6% | 18% | 4.8µM* | 10% | -4% | 10%
Cc1nc2c(C(=O)N3CCCCC3)cnn2c(C)c1Cc1ccccc1F | ? | 1.6µM* | ? | 1.6µM* | -5% | ?
Cc1ccc(-n2nnc3c(SCC(=O)NCC4CCCO4)ncnc32)cc1 (stereo unspecified) | -5% | -1% | 5.4µM* | 8% | -1% | 13%
CCc1cccc(NC(=O)CCc2c(C)nc3c(c2C)c(=O)n(C)c(=O)n3C)c1 | -16% | . | -9% | . | . | .
Nc1c(C(=O)Nc2ccc3c(c2)OCCO3)nnn1CCc1ccccc1 | ? | 10% | 15µM* | -2% | 0% | ?
CC(=O)N(C)C | . | . | . | . | 0%[39.9 µM] | .
NC(=O)C1CCN(C(=O)c2cc3c(s2)CCCC3)CC1 | . | 1.4µM* | -14% | 1.8µM* | . | 15%
Cc1ccc(NC(=O)C2CCN(c3nc(-c4ccc(C(C)C)cc4)no3)CC2)c(Cl)c1 | . | . | 21µM* | . | . | .
COc1ccc(Cn2cccc(NC(=O)Nc3ccc(F)cc3)c2=O)cc1 | . | -13% | ? | -7% | -1% | -7%
OCCCNc1c2c(nc3cc(-c4ccc(Cl)cc4)nn13)CCC2 | . | 0% | 12µM* | 0% | -1% | 5%
O=C(Nc1ccc(Cl)cc1)c1ccc2c(=O)n3c(nc2c1)CCCCC3 | . | 19% | ? | 15% | . | 12%
O=C(Nc1ccccc1C(F)(F)F)c1cc(-c2ccc3c(c2)OCCO3)on1 | . | . | 0.38µM* | . | . | .
COC(=O)Nc1ccc(OCC(=O)N2CCOCC2)cc1 | 6% | -4% | 5% | -3% | -3% | 0%
SMILES | SMN2 splice up | Rab9 prom act | FLuc counter | NPC1 prom act | Luc counter | ELG1 genotox
Cc1ccc(NC(=O)Cn2cc(S(=O)(=O)Cc3ccc(F)cc3)c3ccccc32)cc1Cl | . | . | -14% | . | . | .
C/C(=N/NC(=O)c1ccc(C)s1)c1cccnc1 | . | ? | 19µM* | 26% | . | ?
CC1=[N+](C)N(c2ccccc2)C(=O)C1N=C/C=C/c1ccccc1 (stereo unspecified) | . | 1% | 15µM* | 0% | . | 0%
COc1cc(OC)cc(C(=O)Nc2ccc(S(=O)(=O)N3CCCCC3c3cccnc3)cc2)c1 (stereo unspecified) | . | . | -7% | . | . | .
Cn1cccc1C(=O)OCc1cc(Cl)cc2c1OCOC2 | 7% | ? | 13µM* | ? | 2% | ?
Cc1cccc(CNC(=O)C2CCN(c3nn4cc(-c5ccc(F)cc5)nc4s3)CC2)c1 | . | . | 1% | . | . | .
CCOc1ccccc1NC(=O)Cn1c(=O)nc(-c2ccccc2F)c2cc(Cl)ccc21 | . | . | -16% | . | . | .
COc1ccc(-c2nc3ccccc3o2)cc1NC(=O)c1ccc(-c2cccc(Cl)c2C)o1 | -3% | . | 6% | . | . | .
N#C/C(=C\c1ccc(O)c(O)c1)C(=O)N1CCc2ccccc21 | . | -11% | ? | -11% | . | -5%
O=C(Nc1cccc(F)c1)c1ccccc1 | 2% | ? | ? | ? | -6% | 9%
CCN(CC)c1ccc(NC(=O)c2cnn(-c3ccccc3)c2-n2cccc2)c(C)c1 | ? | . | -13% | . | . | .
CCCC(=O)N1CCN(c2nc3ccccc3s2)CC1 | . | 1.1µM* | 7.6µM* | 1.4µM* | . | ?
CCc1c(C)sc(NC(=O)c2cc(-c3ccc(OC)cc3)on2)c1C#N | -5% | . | -3% | . | . | .
CCOc1ccc(CNC(=O)CCn2c(=O)c3cccn3c3ccc(F)cc32)cc1 | . | . | -7% | . | . | .
Cc1sc2nc(SCC(=O)Nc3ccccc3F)[nH]c(=O)c2c1C | . | 0% | -1% | -5% | . | 16%
Cc1ccc2nc(N(CCCN(C)C)C(=O)c3ccc4ncsc4c3)sc2c1 | . | 4µM* | 17µM* | ? | . | ?
O=C(NNC(=O)c1cc2ccccc2o1)c1ccc(Cl)cc1 | . | 1% | 2% | 1% | . | 1%
O=C(CSc1cccs1)Nc1cccc2ccccc12 | 13µM* | ? | 13µM* | ? | 0% | ?
Cc1ccccc1NC(=O)C1Cc2ccccc2CN1C(=O)c1ccco1 (stereo unspecified) | . | ? | ? | 2.8µM* | . | 23µM*
CCOc1cc2sc(N3CCC(C(=O)NCCCN4CCCC4=O)CC3)nc2cc1Br | . | 1% | 15µM* | 15% | . | -3%
CC1(C)Cc2nc3sc4c(N(CCO)CCO)ncnc4c3cc2CO1 | 19% | 11% | ? | 6% | -4% | ?
CN=c1scc(C)n1/N=C/c1cc(Br)c(O)c(OC)c1 | ? | 26% | 17µM* | 2% | -2% | 2%
COc1cc(NC(=O)Cn2c(SCc3ccc(F)cc3)nc3cccnc32)cc(OC)c1 | . | . | 2% | . | . | .
COc1ccc(-c2cc(C(=O)Nc3ccccc3O)c3ccccc3n2)cc1OC | -41% | -2% | ? | -6% | -4% | -11%
